The values that follow come from PubChem BioAssay AID2284076 (EPA ToxCast).

Active and inactive are the calls of the source. Rule for the calls: active = hit-call score of the fitted dose curve at least 0.9, where 1 is the maximum; inactive = score below 0.9.

The assay deals with human EphA1 Receptor Tyrosine Kinase, EPHA1 (gene 2041) (UniProt P21709). In words: ERF_FR_ENZ_hEPHA1: Eurofins (ERF) Enzymatic Radiometric [Km ATP] KinaseProfiler LeadHunter Assay for human EphA1 Receptor Tyrosine Kinase. The procedure: ERF_FR_ENZ_hEPHA1 is a biochemical, single-readout assay that uses extracted gene-proteins in a cell-free assay. Measurements were taken 0.5 hour after chemical dosing in a 96-well plate. See EphA1 Human RTK Kinase Enzymatic HTRF Assay [Km ATP], Cerep.ERF_FR_ENZ_hEPHA1 is an assay component calculated from the ERF_FR_ENZ_hEPHA1 assay. It is designed to measure enzyme activity using a type of enzyme reporter as detected by fluorescence intensity with HTRF technology.Data from the assay component ERF_FR_ENZ_hEPHA1 was analyzed at the assay endpoint, ERF_FR_ENZ_hEPHA1, in the positive analysis fitting direction relative to DMSO as the negative control and baseline of activity. Using a type of enzyme reporter, loss-of-signal activity can be used to understand changes in enzymatic activity as they relate to gene EPHA1. To generalize the intended target to other relatable targets, this assay endpoint is annotated to the kinase intended target family, where the subfamily is receptor tyrosine kinase.
Sequence of human EphA1 Receptor Tyrosine Kinase, EPHA1 (gene 2041) (P21709 whole entry, looked up): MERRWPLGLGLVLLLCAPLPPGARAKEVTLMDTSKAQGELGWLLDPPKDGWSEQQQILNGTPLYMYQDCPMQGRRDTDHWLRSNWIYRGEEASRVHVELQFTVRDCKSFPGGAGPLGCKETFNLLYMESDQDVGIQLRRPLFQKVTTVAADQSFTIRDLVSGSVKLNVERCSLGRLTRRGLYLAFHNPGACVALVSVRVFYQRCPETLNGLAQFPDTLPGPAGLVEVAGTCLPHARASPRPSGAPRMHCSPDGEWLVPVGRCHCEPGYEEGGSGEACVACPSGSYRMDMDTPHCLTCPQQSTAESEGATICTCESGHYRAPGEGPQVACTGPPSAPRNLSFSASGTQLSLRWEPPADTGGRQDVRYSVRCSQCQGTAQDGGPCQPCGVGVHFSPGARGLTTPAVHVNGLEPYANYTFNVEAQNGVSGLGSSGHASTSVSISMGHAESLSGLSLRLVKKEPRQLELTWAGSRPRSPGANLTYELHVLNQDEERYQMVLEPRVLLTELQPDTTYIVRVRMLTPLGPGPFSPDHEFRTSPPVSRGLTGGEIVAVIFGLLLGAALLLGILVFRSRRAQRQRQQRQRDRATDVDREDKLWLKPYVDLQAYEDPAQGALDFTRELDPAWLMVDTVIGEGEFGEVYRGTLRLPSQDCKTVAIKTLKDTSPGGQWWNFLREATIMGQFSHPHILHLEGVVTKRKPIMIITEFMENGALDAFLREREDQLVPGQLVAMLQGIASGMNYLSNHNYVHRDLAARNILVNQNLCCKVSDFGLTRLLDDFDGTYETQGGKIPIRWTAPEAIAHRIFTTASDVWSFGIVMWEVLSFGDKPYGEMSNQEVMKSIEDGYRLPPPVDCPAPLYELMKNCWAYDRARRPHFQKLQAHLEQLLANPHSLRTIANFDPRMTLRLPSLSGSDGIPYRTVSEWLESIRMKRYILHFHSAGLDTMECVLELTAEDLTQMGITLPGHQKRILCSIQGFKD
EphA1 (h) is incubated with 8 mM MOPS pH 7.0, 0.2 mM EDTA, 250 uM […], 10 mM MgAcetate and [gamma-33P]-ATP (specific activity and concentration as required). The reaction is initiated by the addition of the Mg/ATP mix. After incubation for 40 minutes at room temperature, the reaction is stopped by the addition of phosphoric acid to a concentration of 0.5%. […]
As to `O=C(/C=C/c1ccc(O)cc1)CC(=O)/C=C/c1ccc(O)cc1`, the outcome was inactive.
